# HP1b binding inh: blocks HP1-beta chromodomain binding to methylated histone tails | Potency, µM (series often up to 114 µM), actives largely listed as inhibitors | AlphaScreen HP1-beta / biotin-H3K9me3 peptide binding | 0.56% of 390,000 active | P83916; also: nearly all actives have a fitted effect of over 70% in size
# Target sequence (P83916 whole entry, looked up): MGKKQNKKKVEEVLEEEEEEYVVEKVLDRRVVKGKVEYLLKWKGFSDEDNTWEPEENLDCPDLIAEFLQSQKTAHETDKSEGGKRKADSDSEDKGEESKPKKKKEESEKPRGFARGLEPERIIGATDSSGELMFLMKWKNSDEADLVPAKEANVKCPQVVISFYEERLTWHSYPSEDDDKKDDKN
#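 HP1-beta protein (50 nM final) preincubated 30 min at room temperature with biotinylated H3(1-18)K9me3 peptide (50 nM) in PBS pH 7.4, 0.01% Tween-20, then compound added for 30 min. AlphaScreen streptavidin donor/nickel chelate acceptor beads (10 ug/mL final), 30 min dark, luminescence read.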
# CtBP-E1A blk: CtBP/E1A binding inhibition. AlphaScreen GST-E1A/His-CtBP binding, 1536-well; active compounds read low. activity change, % (no concentration beside the values). 0.49% of 340,000 active. AID 651724; in the data active = activity change below about -65%; inconclusive = mostly about -30% to -63%
#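 AlphaScreen with 125 nM GST-E1A and 125 nM His-CtBP (5X stocks) in Tris pH 8.0, 300 mM NaCl, BSA, Tween 20, TCEP. Compounds preincubated 2 h at 37 deg C, then glutathione donor/nickel acceptor beads added for 1 h at 37 deg C in dark.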
# Six1-Eya2 blk: blocks human Six1 binding to Eya2 | 0.56% of 360,000 active | activity change, % (concentration not given with the values) | AlphaScreen GST-Six1/His-Eya2 binding, biochemical; active compounds read low; in the data active = activity change below about -65%; inconclusive = mostly about -30% to -63%
#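 Six1/Eya2 binding was read as AlphaScreen signal after compounds were pinned into GST-Six1 plus His-tagged Eya2 (5X stock 250/500 nM) in pH 8.0 Tris/NaCl/TCEP buffer, beads added, then incubated 1 h, 37 C, dark.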
# BAZ2B block: blocks human BAZ2B. AlphaScreen BAZ2B-H3K14Ac peptide displacement. Potency, µM (titrated, usually from 114 µM), most hits filed as inhibitors. AID 504333. Q9UIF8. 4.4% of 360,000 active; also: nearly all actives have a fitted effect of over 60% in size
#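 Compounds, titrated to a top concentration of 110 uM, were incubated 30 min at room temperature with preformed BAZ2B/acetyl-K14 H3 peptide complex (50 nM each). Proximity signal was measured by AlphaScreen after 20 min with beads.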
# JMJD2A Tudor inh: blocks the human JMJD2A Tudor domain | O75164 | AlphaScreen JMJD2A-Tudor / H3K4me3 peptide binding | Potency, µM (highest dose often 114 µM), usual class: inhibitors | 4.4% of 390,000 active | AID 504339; also: nearly all actives have a fitted effect of over 50% in size
# G9a block: G9a (human) methyltransferase inhibition | Q96KQ7 | G9a H3K9 monomethylation, AlphaScreen, 2 h | Potency, µM (highest dose often 102 µM), actives largely listed as inhibitors | 8.8% of 350,000 active | AID 504332; also: nearly all actives have a fitted effect of over 75% in size
# Target sequence (Q96KQ7 913-1193 limits assumed): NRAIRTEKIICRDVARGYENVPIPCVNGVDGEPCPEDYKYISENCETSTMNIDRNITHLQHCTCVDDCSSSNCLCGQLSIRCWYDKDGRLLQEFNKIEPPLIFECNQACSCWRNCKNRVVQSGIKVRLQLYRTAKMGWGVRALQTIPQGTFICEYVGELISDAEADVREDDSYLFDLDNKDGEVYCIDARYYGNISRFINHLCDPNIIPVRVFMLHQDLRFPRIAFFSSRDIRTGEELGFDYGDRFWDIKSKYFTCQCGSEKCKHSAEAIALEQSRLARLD
#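 AlphaScreen detection with an anti-monomethyl H3K9 antibody quantified product after a 2 h room-temperature reaction containing 500 nM biotinylated H3K9 peptide, 20 µM SAM and 20 nM enzyme, which had been preincubated 15 min with compound.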
# Hits are given with their value; . = inactive; ? = inconclusive; / = no result given; [ ] = dose if it differs, or a comment. An excerpt weighted towards active compounds, which were near 10% of everything screened. Unless noted, calls follow the shape of the dose curve; as a rule, active = well fitted inhibition curve with a large enough effect; inconclusive = small, poorly fitted or top-dose-only effect; inactive = no such curve, though single readings can be large or run the other way.
SMILES,HP1b binding inh,CtBP-E1A blk,Six1-Eya2 blk,BAZ2B block,JMJD2A Tudor inh,G9a block
CC(C)Cn1nc(C(=O)NCc2ccccc2CN2CCCC2)c2ccccc2c1=O,.,.,.,.,.,.[12.7 µM]
CCOc1ccc(NC(=O)CSc2nccn2C2CCCC2)cc1,.,/,/,.,.,.
C/C(=N/NC(=O)CN1CCN(Cc2ccccc2Cl)CC1)c1cccnc1,.,/,.,.,.,/
CCN(CC)C(=O)C1CCCN(Cc2ccc3c(c2)OCO3)C1 (configuration not stated),.,.,.,?,7.1µM,8.9µM
Cc1cc(C)cc(NC(=O)Cn2c(=O)n(Cc3ccc4c(c3)OCO4)c(=O)c3oc4ccccc4c32)c1,.,/,/,.,.,.
Oc1cccc(/C=N/NC(=S)Nc2cccnc2)c1O,.,-95,-91,5.6µM,20µM,11µM
Cc1ccc(OCCSc2nc3ccccc3n2CC(=O)N2CCCCC2)cc1C,.,/,/,.,.,13µM
CC(C)(C)c1nnc(N/N=C/c2cc(Br)ccc2O)n(N)c1=O,.,-94,-90,18µM,22µM,.
O=C(Nc1nnc(-c2ccc(Cl)s2)o1)C1CC1,.,.,.,/,.,.
Cc1ccc(C(=O)C(C(=O)/C=C/c2ccccc2)=C2SCCCS2)cc1,?,.,.,?,?,7.08µM
O=C(N=Nc1ccc(NOC(=O)c2ccccc2Br)cc1)c1ccccc1O,/,/,/,7.94µM,/,25.1µM
CCOc1ccc(OCC(=O)OCC(=O)N2CCN(C(=O)c3ccco3)CC2)cc1,.,.,.,.,.,32µM
CNC(=O)NC(=O)CN1C(=O)NC2(CCOc3ccccc32)C1=O (configuration not stated),.,.,.,.,.,.
O=C(CN1C(=O)NC2(CCCCCC2)C1=O)Nc1ccccc1[N+](=O)[O-],.,.,.,/,.,/
COc1cc(/C=C2/C(=N)N3C(=NC2=O)SN=C3S(=O)(=O)C(C)C)ccc1OC(=O)c1ccco1,.,/,.,56µM,.,40µM
NCC1CCCCC1CC(=O)O (configuration not stated),/,/,/,/,/,.[2.33 µM]
CCCCOc1cccc(C(=O)N2CCN(CCc3ccncc3)CC2)c1,.,/,/,.,.,.
COC(=O)c1sc(N/N=C/c2ccc(C(C)C)cc2)nc1C,.,.,.,.,.,.
O=C(O)C1C2C=CC(O2)C1C(=O)Nc1cccc(C(F)(F)F)c1 (configuration not stated),.,.,.,.,.,/
Cn1cccc1/C=N/NC(=O)c1cc(-c2cccs2)nc2ccccc12,?,.,?,22µM,?,32µM
Cc1onc(-c2ccccc2Cl)c1C(=O)Nc1nnc(C(C)C)s1,.,.,.,.,.,50µM
O=C1c2ccccc2C(=O)C1c1cc2ccccc2cn1,.,/,/,/,.,/
CCOC(=O)/C(=C/C=C1\Sc2ccccc2N1CC)C(C)=O,.,?,.,.,.,?
Nn1c(Cc2ccccc2F)nnc1SCCOc1ccc(Cl)cc1,.,.,.,.,.,.
O=C(CNC(=O)c1cccc(Cl)c1)OC(C(=O)Nc1cc(C(F)(F)F)ccc1Cl)c1ccccc1 (configuration not stated),/,/,/,/,.,/
SMILES,HP1b binding inh,CtBP-E1A blk,Six1-Eya2 blk,BAZ2B block,JMJD2A Tudor inh,G9a block
Cc1cc(/C=C2\C(=O)NN(c3ccccc3)C2=O)c(C)n1-c1ccccc1O,.,/,.,.,.,.
COC(=O)c1ccc2c(=O)n(CCCCCC(=O)O)c(=S)[nH]c2c1,.,.,.,.,50µM,45µM
COc1ccc(C2/C(=C(\O)c3ccc(OC)c(Cl)c3)C(=O)C(=O)N2CCN(C)C)cc1 (configuration not stated),.,.,.,.,.,79µM
CC1(C)Oc2ccc3ccc(=O)oc3c2/C(=C/O)C1=O,.,.,.,.,.,45µM
CC1(c2ccccc2)NC(=O)N(CC(=O)Nc2nc(-c3ccccn3)cs2)C1=O (configuration not stated),.,?,-91,50µM,45µM,.[2.33 µM]
O=[N+]([O-])c1ccc(Cl)c(C2Nc3cccc4cccc(c34)N2)c1,?,.,?,18µM,25µM,13µM
CC(C)Cc1nnc(NC(=O)CN2C(=O)NC3(CC(C)CC(C)(C)C3)C2=O)s1 (configuration not stated),.,.,.,.,.,45µM
CC(=O)Nc1ccc(NS(=O)(=O)c2ccc3c(c2)n(C)c(=O)n3C)cc1,.,.,.,79µM,.,.
O=C(c1ccc(F)cc1)[C@@H]1[C@@H](C(=O)c2ccccc2)[C@@]2(C(=O)Nc3ccccc32)[C@H]2c3ccccc3C=CN12,/,/,/,?,/,7.1µM
CCc1nc2ccccc2n1CC(=O)OCC(=O)N(CC(C)C)c1c(N)n(Cc2ccccc2)c(=O)[nH]c1=O,.,.,.,.,.,56µM
Cc1ccc(C)c(C(=O)C(C)OC(=O)CN2C(=O)NC3(CC(C)CC(C)(C)C3)C2=O)c1 (configuration not stated),.,.,.,.,.,.
O=C(CN1CCN(c2ccccn2)CC1)Nc1cccc(F)c1,.,/,.,.,.,.
COc1cccc(CN2CCN(c3cccc(C(F)(F)F)c3)CC2)c1OC,?,.,.,?,2.2µM,6.3µM
CCCOC(=O)CCCN1C(=O)/C(=C2\SC(=S)N(CCCC(=O)OCCC)C2=O)SC1=S,?,.,.,3.2µM,?,1.1µM
O=C(Nc1cccc2ccccc12)c1csc([C@@H]2C[C@H](O)[C@@H](CO)O2)n1,/,.,.,/,/,/
Cc1cc(C)nc(-n2nc(C)c3c2NC(=O)CC3c2ccccc2OC(C)C)n1 (configuration not stated),.,/,/,.,.,.
CCN1CCN(S(=O)(=O)c2ccc(OC)cc2)CC1,.,.,.,.,.,.
O=C(N/N=C/c1ccc(-c2cccc([N+](=O)[O-])c2)o1)c1ccc([N+](=O)[O-])cc1,.,.,.,.,.,.
CC(C)(C)c1ccc(CC(=O)N2CCC2(C)C(=O)NCCC#N)cc1 (configuration not stated),/,.,.,/,/,/
COc1ccccc1N1CCN(C(=O)C(=O)c2cn(CC(=O)N3CCOCC3)c3ccccc23)CC1,.,.,.,.,.,/
CN(Cc1ccccc1)C1CCN(Cc2ccccc2[N+](=O)[O-])CC1,?,.,.,20µM,11.2µM,17.8µM
O=C(CSc1nc2ccc(NC(=O)c3ccccc3C(=O)O)cc2s1)Nc1c(Cl)cccc1Cl,.,.,.,?,.,71µM
CC(CCc1ccccc1)NCc1cccc2ccccc12 (configuration not stated),.,/,.,.[0.457 µM],25µM,?
CC(=O)C(C(C)=O)C1(O)C(=O)c2ccccc2C1=O,.,.,.,.,.,50µM
O=C1NC(=S)N(c2cccc(Cl)c2)C12CCCCC2,.,.,.,.,.,.
SMILES,HP1b binding inh,CtBP-E1A blk,Six1-Eya2 blk,BAZ2B block,JMJD2A Tudor inh,G9a block
Cc1cc(C)c2cc(CN(CCO)Cc3nnnn3Cc3ccc(F)cc3)c(=O)[nH]c2c1,.,.,.,.,.,.[12.7 µM]
O=c1c(-c2cccs2)nc2cnc(Oc3cccc(Cl)c3)nc2n1C1CC1,/,/,/,/,/,.[12.7 µM]
Cc1ccc(-c2nc3cnccn3c2Nc2ccc3c(c2)OCO3)cc1,?,.,?,40µM,50µM,40µM
CSc1ccc(/C=N/Nc2ccc(Cl)c(C(=O)O)c2)cc1,.,.,.,.,.,10µM
O=C(c1ccc(C(=O)N2CCN(c3ccccc3F)CC2)nc1)N1CCN(c2ccccc2F)CC1,.,.,.,.,79µM,?
COc1cccc(/C=N/n2c(COc3ccccc3)n[nH]c2=S)c1OC,.,/,.,.,28.2µM,8.91µM
O=C1C2C3C=CC(CNS(=O)(=O)c4ccccc4[N+](=O)[O-])(O3)C2C(=O)N1c1ccccc1 (configuration not stated),?,.,.,.,?,4.5µM
O=C(Nc1ccccc1)Nc1nnc(SCC(=O)N2CCCCC2)s1,.,/,/,.,.,?

# Assay outcomes (PubChem)
